The structures appear in SMILES notation. The full ranking holds about 110,000 compounds; the median of “z-score” is about -0.1, and the highest 2% start at about 2. Only a selection was taken, and the highest values are over-represented in it overall. Calls of active or inactive are those of the source.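 The calls were made as follows: active = z-score in the third read window above 3 or below -3; inactive = the rest.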 Non-standard residues stand in square brackets, D forms with d. Residues, ends and D or L forms follow the SMILES beside them. ξ: configuration not given here. *: point of attachment. Boc = CC(C)(C)OC(=O)*; ξP = O=C(O)C1CCCN1

For the test, the target named is Metabotropic glutamate receptor 8 (Rattus norvegicus) (UniProt P70579). Nature of the test: rat mGluR8 modulators via GIRK flux, primary screen, cell-based, thallium flux, HTS (AID 488969). The following applies: HEK293 rat mGluR8, GIRK (G protein-gated inwardly rectifying potassium channel) thallium flux, FluoZin2; at 10 µM; stronger effect = higher value; submaximal glutamate (EC20) added with thallium.
Chain of Metabotropic glutamate receptor 8 (Rattus norvegicus) (P70579 whole entry, looked up): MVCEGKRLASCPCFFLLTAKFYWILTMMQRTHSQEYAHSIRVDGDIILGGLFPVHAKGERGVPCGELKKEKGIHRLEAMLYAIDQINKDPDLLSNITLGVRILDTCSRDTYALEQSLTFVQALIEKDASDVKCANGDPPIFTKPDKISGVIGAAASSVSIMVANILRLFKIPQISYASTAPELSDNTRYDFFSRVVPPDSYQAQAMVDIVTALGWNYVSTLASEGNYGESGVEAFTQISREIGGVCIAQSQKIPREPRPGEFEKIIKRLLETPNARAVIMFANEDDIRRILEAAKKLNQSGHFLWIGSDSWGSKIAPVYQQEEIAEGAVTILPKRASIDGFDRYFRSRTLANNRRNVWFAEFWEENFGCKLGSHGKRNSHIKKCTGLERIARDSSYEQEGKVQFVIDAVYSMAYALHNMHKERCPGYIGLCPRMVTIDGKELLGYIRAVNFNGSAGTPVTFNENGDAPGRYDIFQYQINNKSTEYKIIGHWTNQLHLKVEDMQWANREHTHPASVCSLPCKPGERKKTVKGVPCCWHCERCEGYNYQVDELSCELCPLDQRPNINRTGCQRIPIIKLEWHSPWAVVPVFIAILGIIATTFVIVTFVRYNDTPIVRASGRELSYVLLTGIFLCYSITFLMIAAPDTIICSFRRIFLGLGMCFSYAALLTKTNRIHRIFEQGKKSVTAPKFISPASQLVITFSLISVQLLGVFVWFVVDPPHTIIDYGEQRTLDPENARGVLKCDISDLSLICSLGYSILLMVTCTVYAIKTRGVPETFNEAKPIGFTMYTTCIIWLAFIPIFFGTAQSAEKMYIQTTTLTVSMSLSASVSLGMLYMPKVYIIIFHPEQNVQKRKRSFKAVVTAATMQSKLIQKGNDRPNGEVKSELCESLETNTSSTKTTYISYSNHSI
On to `Cc1ccc(OCc2nnc(SCC(=O)c3cccs3)n2-c2ccccc2)cc1C`, for which the z-score came to 0.316.

On to `CCN1C(=O)c2ccc(C(=O)NCc3ccccc3)cc2C1=O`, for which the z-score was -0.278.

In the case of `Cc1c(NC(=O)/C(C#N)=C/c2c(Oc3ccccc3)nc3ccccn3c2=O)c(=O)n(-c2ccccc2)n1C`, the z-score is 1.16.

`Cc1[nH]nc2c1C(c1ccccc1F)NC2=O` (stereo not given) registered a z-score of 2.74.

Consider `CCc1ccc(NC(=O)CSc2nc3n[nH]c(C)c3c(=N)n2-c2cccc(OC)c2)cc1`, for which the z-score was 0.339.

Turning to `COc1ccc(Cn2nnnc2C(c2ccncc2)N2CCOCC2)cc1` (stereo not given), the z-score was 0.39.

In turn, `CCOC(=O)/C(C#N)=C/c1cc2ccccc2nc1Cl` came in with a z-score of -0.3.

`CCN(CC)CCCN1C(=O)c2oc3ccccc3c(=O)c2C1c1cccc(OC)c1OC` (stereo not given) registered a z-score of 0.625.

`O=C(CSc1nc(-c2ccccc2)cc(=O)[nH]1)N1CCc2ccccc21`: the z-score is 9.86 (active).

As to `O=C(Nc1nnc(-c2ccc(Cl)cc2)o1)c1ccccc1Br`, the z-score was 5.35 (active).

`Cn1nnnc1SCC(=O)N(C1CCCCC1)C1CCCCC1` came in with a z-score of 2.45.

`Cc1ccc(NC(=O)COC(=O)c2sccc2C)cc1S(=O)(=O)N1CCOCC1`: the z-score was determined as 1.38.

Molecule `O=C(NC(=S)NC1CCCCCCCCCCC1)c1cccnc1` registered a z-score of -0.0629.

The molecule `Cc1cc(NC(=O)C(C)Oc2ccc(Cl)cc2Cl)n(-c2ccccc2)n1` (stereo not given) yielded a z-score of -0.237.

`S=C(Nc1ccc(Oc2ccccc2)cc1)NC1CCCC1`: the z-score is 7.92 (active).

The molecule `CCCCSCCCNC(=O)Nc1cccc(OC)c1` showed a z-score of -0.211.

`FC(F)Sc1ccc(NC(=S)NCC2CCCCC2)cc1` yielded a z-score of -0.233.

In the case of `CCCOc1ccc(C2c3c(oc4ccccc4c3=O)C(=O)N2CCN(CC)CC)cc1OC` (stereo not given), the z-score was 0.615.

`C/C(CC(=O)Nc1ccccc1-c1ccccc1)=N\NC(=O)COc1ccc(C)cc1Br` had a z-score of 0.458.

In turn, `CN(C#N)c1nc(Cl)nc(Nc2cccc(Cl)c2)n1` came in with a z-score of -0.113.

The molecule `COc1ccc(OCC(=O)Nc2cccc(OC)c2)cc1` registered a z-score of -0.532.

As to `CCc1cc(C(=O)NNC(=S)Nc2cc(C)ccc2C)cs1`, the z-score was 6.35 (active).

As to `COc1ccc(S(=O)(=O)NCCC(=O)NC2CCCCCCC2)cc1`, the z-score is 3.82 (active).

Regarding `CC(OC(=O)CN(C)S(=O)(=O)c1ccc(Cl)cc1)C(=O)Nc1ncc(Cl)cc1Cl` (stereo not given), the z-score is -0.285.

As for `COc1ccc(OC)c(N(CC(=O)NCc2cccnc2)S(C)(=O)=O)c1`, the z-score is 0.361.

In the case of `Cc1ccccc1NS(=O)(=O)c1ccc(OCCNS(C)(=O)=O)cc1`, the z-score is -0.0428.

`CCOC(=O)c1c(N)sc2c(OCC)c(Br)ccc12`: the z-score is 0.151.

Turning to `OC(COCC(F)(F)C(F)(F)C(F)(F)C(F)F)Cn1c2ccccc2c2ccccc21` (stereo not given), the z-score is 0.164.

In turn, `COc1ccc2cc3cc(C(=O)NC(C)C)oc3nc2c1` registered a z-score of 0.629.

Regarding `CC1(C)CC(=O)CC(=Nc2ccc(C(=O)O)cc2)C1`, the z-score stood at 2.15.

With `CCOC(=O)C1=C(CC)Nc2ccccc2N=C1NC(=O)Nc1ccc(Cl)c(Cl)c1`, the z-score is 5.4 (active).

The molecule `CC1CCc2nn(CC(=O)NCCN3CCCCC3C)cc2C1` (stereo not given) yielded a z-score of 0.216.

With `Cc1ccccc1NC(=O)C1C2CCCC1C2c1ccccc1` (stereo not given), the z-score is 0.216.

`Cn1c(C(=O)NCCCN2CCN(c3ccccc3F)CC2)cc2c(=O)[nH]c3ccccc3c21` returned a z-score of -0.0771.

`N#Cc1c(-c2cccnc2)c2c([nH]c1=S)CCCC2` gave a z-score of -0.285.

`CCOC(=O)c1cnc2c(C#N)c(C)nn2c1C` returned a z-score of 0.0622.

In the case of `CCNC(=S)N/N=C1\C(=O)c2cccc3cccc1c23`, the z-score was 12.9 (active).

In turn, `COc1ccc(CCn2c(N)c(S(=O)(=O)c3cccs3)c3nc4ccccc4nc32)cc1OC` registered a z-score of -0.349.

With `CCN(CC)S(=O)(=O)c1ccc(N2CCCCC2)c(NC(=O)/C(C#N)=C/c2ccc(OC)cc2)c1`, the z-score was -0.0436.

On to `Cc1ccccc1OCC(=O)O/N=C(\N)Cc1ccc(Cl)cc1`, for which the z-score was -0.483.

With `COc1cc(CNCc2ccccn2)ccc1OCc1ccc(Cl)cc1`, the z-score is 0.427.

In turn, `Nc1nc(-c2cccnc2)nn1C(=O)c1ccco1` came in with a z-score of 0.31.

`O=C(O)CCC(=O)NC1CCCCC1NC(=O)CCC(=O)O` (stereo not given) yielded a z-score of 2.2.

The molecule `Cc1ccc(-n2c(SCC(=O)N3CC(=O)Nc4ccccc43)nc3ccccc3c2=O)cc1` came in with a z-score of -0.279.

On to `COC(=O)C(NC(=O)COc1ccccc1)(Nc1nc2c(s1)CCCC2)C(F)(F)F` (stereo not given), for which the z-score came out at 2.96.

The molecule `CCn1c(O)c(N=NC(=O)CNc2cccc(C)c2)c2ccccc21` had a z-score of 1.4.

In the case of `CCC(C)NC(=O)CSc1nc2ccccc2c(=O)n1Cc1ccc(OC)cc1` (stereo not given), the z-score was 3.19 (active).

As for `Cc1cccc(NC(=S)NC(=O)CCc2ccccc2)c1C`, the z-score was 0.747.

For the molecule `CC1=NN(c2ccccc2)C(=O)C1N=Nc1ccc(N)cc1` (stereo not given), the z-score is -0.073.

Regarding `CN(CC(=O)Nn1cnnc1)S(=O)(=O)c1ccc(Br)cc1`, the z-score is 4.35 (active).

Take `Cc1nonc1OCC(C)(COc1nonc1C)NC(=O)c1ccccc1`: the z-score came out at -0.133.

In the case of `COC(=O)Nc1sc2c(c1C(=O)N1CCOCC1)CCC(C)C2` (stereo not given), the z-score is 0.0522.

`O=C(Nc1ccc(Cl)cc1)N1CCCN(Cc2ccc(F)cc2)C1` came in with a z-score of 2.53.

Consider `O=C(c1cc2nc(-c3ccco3)cc(C(F)(F)F)n2n1)N1CCN(Cc2ccccc2)CC1`, for which the z-score was -0.1.

Take `N#CCSc1nc2ccc(N3CCCCC3)cc2c(=O)n1Cc1ccccc1`: the z-score is 0.65.

On to `COC(=O)c1sccc1NC(=S)N1CCN(c2ccccc2)CC1`, for which the z-score was -0.397.

In turn, `Cc1cc(/C=N\NC(=O)CC(=O)NC2CCCCC2)c(C)n1-c1cccc(Cl)c1Cl` displayed a z-score of -0.438.

Take `Cc1cc(C)c2c(c1)/C(=N/NS(=O)(=O)c1ccccc1)CCC2`: the z-score was -1.09.

`CCC(=O)Nc1ccc(-c2csc(NNC(C)=O)n2)cc1` came in with a z-score of -0.182.

`CCC1CCCN1Cn1cnc2c([nH]c3ccc(OC)cc32)c1=O` (stereo not given): the z-score was 6.77 (active).

In turn, `CCc1ccc(S(=O)(=O)N(C(=O)c2ccncc2)c2ccc(OC(=O)c3ccncc3)cc2)cc1` registered a z-score of -0.659.

Consider `COC(=O)CNC(=O)C1CCCN1C(=O)OC(C)(C)C` (stereo not given) (Boc-[ξP]-Gly-OMe), for which the z-score is -0.536.

Molecule `CCC(=O)Nc1cccc(NC(=S)NC(=O)c2cccc(C)c2)c1` showed a z-score of 0.23.

Molecule `COc1ccc(N(CC(=O)N2c3ccccc3CC2C)S(=O)(=O)c2c(C)nn(C)c2C)cc1` (stereo not given) showed a z-score of -0.0129.

For the molecule `Cc1cccc(NS(=O)(=O)c2cc(C(=O)N3CCc4ccccc4C3)ccc2Cl)c1C`, the z-score was -0.467.

`Cc1c(O)nc(SCC(=O)Nc2ccc3c4c(cccc24)CC3)n(-c2ccccc2)c1=O` registered a z-score of -0.768.

`CCCn1c(SCC(=O)c2ccc(OC)c(OC)c2)nc2c1c(=O)n(C)c(=O)n2C` yielded a z-score of -0.237.

`CC1CCN(c2ccc(C(=O)Nc3ccc4c(c3)OCO4)cc2[N+](=O)[O-])CC1` came in with a z-score of -0.237.

With `COc1ccc(CCN2C(=O)CCC2(C)C(=O)NCc2cccnc2)cc1OC` (stereo not given), the z-score was -0.282.

Molecule `CC(C)(C)CC(=O)NC(=S)Nc1ccccc1C(F)(F)F` registered a z-score of 0.863.

The values above are taken from PubChem BioAssay AID488969 (Vanderbilt High Throughput Screening Facility, 2010).
